Drawing on PubChem BioAssay (NCI), this text covers growth inhibition for 16 molecules.

This is part of a sample that, as a whole, favours compounds with a hit. Of some 79,000 tested, about 15% had one in any assay. A number with no mark means an inactive call. Activity calls are given as the source filed them. Rule as the data show it: active = growth inhibition above about 70%; inactive = the rest.

This experiment is described as follows: NCI Yeast Anticancer Drug Screen. Data for the mlh1 rad18 strain (AID 175). To be noted: S. cerevisiae mlh1 rad18 strain growth inhibition; at 50.0 µM (retest, dose inferred, filed as 5.0); hits give high values. An outline of the steps:
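A repair-deficient yeast strain is exposed to test compound, and growth is scored relative to vehicle-treated controls.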
On to `Cc1cn(C2CC(Br)C(COC(c3ccccc3)(c3ccccc3)c3ccccc3)O2)c(=O)[nH]c1=O` (stereo unspecified), for which the growth inhibition is 98% (active).
On to `CC1CCN(CCOC(=O)C(c2ccccc2)C2C=CCCC2)C1` (stereo unspecified), for which the growth inhibition was 75% (active).
In the case of `C=CC(c1ccccc1)[C@@]1(OC(C)=O)C(=O)C(=O)OC1C1COC(C)(C)O1` (stereo partly specified), the growth inhibition was 98% (active).
As to `CC(C)S(=O)(=O)ON1C(=O)c2ccc(N(C)C)cc2C1=O`, the growth inhibition was 40%.
Take `CCCC(Sc1ccccc1)c1ccccc1NC(C)=O` (stereo unspecified): the growth inhibition was 15%.
The result for `Oc1c(C(Nc2ccccn2)c2ccccc2)ccc2cccnc12` (stereo unspecified) reads 96% (active).
In the case of `CC(=O)NC1=C(Cl)C(=O)c2ccccc2C1=O`, the growth inhibition is 99% (active).
For `CC1OC(c2ccc3c(c2)OCO3)OC1C` (stereo unspecified), the growth inhibition is 0%.
With `CN(C)CC(CN1CCCC1)C(=O)c1ccccc1` (stereo unspecified), the growth inhibition is 32%.
The result for `O=S(=O)(O)c1ccc2c(c1)C1C(C3C2C2(Cl)C(Cl)=C(Cl)C3(Cl)C2(Cl)Cl)C2(Cl)C(Cl)=C(Cl)C1(Cl)C2(Cl)Cl` (stereo unspecified) reads 93% (active); that for `Cc1cc(Cl)nc2ccc(Cc3ccc4nc(Cl)cc(C)c4c3)cc12`, 12%.
For `CC1CCC2(C)C(CC=C(C=O)C2(O)C=O)C12CO2` (stereo unspecified), the growth inhibition is 99% (active).
The result for `Cc1c(C)c(C)c(C(=O)c2ccccc2C(=O)NCCSC(C)(C)C)c(C)c1C` reads 55%; that for `O=[N+]([O-])C(=C1Nc2ccccc2N1)C(Cl)=C(Cl)Cl`, 16%.
The result for `CCCCNc1ccc(C(=O)OC2CCN(C)CC2)c(Cl)c1` reads 96% (active).
In the case of `CC(C)(C)OC(=O)c1ccc(NCC2=C(Br)C(=O)C=CC2=O)cc1`, the growth inhibition was 99% (active).
